Test results taken from PubChem BioAssay.
Active and inactive are the calls of the source.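 The calls were made as follows, unless noted: active = mean inhibition over 43.08%, the solvent-only control mean plus 3 SD; inactive = the rest.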

Tests used:
[1] = target: Nuclear receptor coactivator 3 (Homo sapiens) (UniProt Q9Y6Q9); test: NCOA3 GAL4-fusion reporter inhibition – cell-based, luminescence, quadruplicate, confirmation (AID 588792); conditions: HEK293 GAL4-SRC3 luciferase reporter, at 3.6 µM, active compounds read high;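 also: 0% = DMSO treated cells and 100% = gossypol at 36 µM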
Nuclear receptor coactivator 3 (Homo sapiens), sequence (Q9Y6Q9 whole entry, looked up, the tested form may be a part): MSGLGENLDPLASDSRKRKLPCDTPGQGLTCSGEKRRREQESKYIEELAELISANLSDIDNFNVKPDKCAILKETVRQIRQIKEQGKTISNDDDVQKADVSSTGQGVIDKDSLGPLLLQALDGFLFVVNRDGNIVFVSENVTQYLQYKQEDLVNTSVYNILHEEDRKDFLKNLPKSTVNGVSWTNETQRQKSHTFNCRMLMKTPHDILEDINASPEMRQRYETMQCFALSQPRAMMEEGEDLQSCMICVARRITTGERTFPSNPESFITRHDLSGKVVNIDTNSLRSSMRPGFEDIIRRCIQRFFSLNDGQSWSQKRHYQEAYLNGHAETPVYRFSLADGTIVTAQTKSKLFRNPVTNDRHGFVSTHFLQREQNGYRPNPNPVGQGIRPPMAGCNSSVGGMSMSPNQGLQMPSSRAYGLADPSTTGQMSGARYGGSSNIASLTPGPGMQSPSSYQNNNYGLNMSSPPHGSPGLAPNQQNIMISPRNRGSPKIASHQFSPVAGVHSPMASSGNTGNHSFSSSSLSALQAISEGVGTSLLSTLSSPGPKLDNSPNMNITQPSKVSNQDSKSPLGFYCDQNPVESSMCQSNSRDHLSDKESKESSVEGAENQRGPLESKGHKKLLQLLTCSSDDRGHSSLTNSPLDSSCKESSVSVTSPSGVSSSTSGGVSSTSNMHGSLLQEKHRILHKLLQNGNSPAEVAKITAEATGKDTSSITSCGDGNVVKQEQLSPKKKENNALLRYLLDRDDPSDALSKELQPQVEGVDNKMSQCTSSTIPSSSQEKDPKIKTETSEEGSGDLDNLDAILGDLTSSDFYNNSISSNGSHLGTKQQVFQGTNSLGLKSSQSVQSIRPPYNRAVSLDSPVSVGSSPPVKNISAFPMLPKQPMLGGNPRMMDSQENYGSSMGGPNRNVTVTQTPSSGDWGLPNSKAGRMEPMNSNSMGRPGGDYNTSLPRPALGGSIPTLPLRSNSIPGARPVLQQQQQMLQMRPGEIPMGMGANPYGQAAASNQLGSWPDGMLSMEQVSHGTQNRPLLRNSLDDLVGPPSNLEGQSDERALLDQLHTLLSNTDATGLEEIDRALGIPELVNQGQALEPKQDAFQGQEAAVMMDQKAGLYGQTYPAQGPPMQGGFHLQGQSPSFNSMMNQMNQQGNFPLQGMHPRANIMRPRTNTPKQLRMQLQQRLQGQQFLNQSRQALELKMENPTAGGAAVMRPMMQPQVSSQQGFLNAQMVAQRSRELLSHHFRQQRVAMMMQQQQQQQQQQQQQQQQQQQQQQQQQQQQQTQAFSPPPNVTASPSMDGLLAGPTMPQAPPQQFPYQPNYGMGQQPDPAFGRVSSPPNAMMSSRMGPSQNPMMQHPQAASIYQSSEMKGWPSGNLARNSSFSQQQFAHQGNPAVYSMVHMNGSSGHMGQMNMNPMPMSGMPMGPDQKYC

[2] = system: transactivating tegument protein VP16 (Human herpesvirus 1), Gal4-VP16 luciferase reporter; test: repression of VP16-driven luciferase reporter – cell-based, luminescence, high throughput, counter-screen for SRC3 inhibitor project (AID 588794; in the data active = inhibition above about 30%); conditions: mammalian cells, at 3.6 µM, active compounds read high

| Structure (SMILES) | inhibition [1] | inhibition [2] |
| --- | --- | --- |
| O=C1/C(=C/c2cccnc2)SC(=S)N1C1CCS(=O)(=O)C1 (stereo not drawn) | -0.1% (inactive) | 21% (inactive) |
| CCSc1ccccc1C(=O)NCc1ccc2c(c1)OCO2 | 1.07% (inactive) | -10.1% (inactive) |
| CC[N+](CC)(CC)CCOc1ccc(/C=C/c2ccccc2)cc1 | 3.27% (inactive) | 5.91% (inactive) |
| CN(C)c1cc[n+](CC(=O)Nc2ccc(Oc3ccccc3)cc2)cc1 | 15.7% (inactive) | 20.2% (inactive) |
| Cc1ccc(C(=O)C[n+]2ccc(Cc3ccccc3)cc2)cc1 | -4.6% (inactive) | 14.8% (inactive) |
| CCN1CCN(c2cc(C)c3cc(NC(=S)N4CCCC(C)C4)ccc3n2)CC1 (stereo not drawn) | 45.3% (active) | 31.4% (active) |
| COc1ccccc1N(CC(=O)N/N=C/c1c(O)ccc2ccccc12)S(C)(=O)=O | 34.2% (inactive) | 41.2% (active) |
| C=C(C)COc1ccc(-c2[nH]ncc2-c2ccc(OC)cc2)c(O)c1 | 7.89% (inactive) | 14.5% (inactive) |
| COc1ccc(/C(C)=N/NC(=O)c2cccc(S(=O)(=O)N3CCCC3)c2)c(O)c1 | 67.9% (active) | 63.5% (active) |
| COc1ccc(CCNC(=O)COc2ccc(N(C)S(=O)(=O)c3ccc(Cl)cc3)cc2)cc1 | 10.9% (inactive) | 20.2% (inactive) |
| COc1cccc(C(=O)/C=C/c2ccc(OCC#N)c(OC)c2)c1 | 22.2% (inactive) | 23.2% (inactive) |
| O=c1[nH]oc2cc(Cl)ccc12 | 3.14% (inactive) | -1.43% (inactive) |
| O=C(Nc1ccn(Cc2ccccc2F)n1)c1ccc(COc2ccccc2Cl)cc1 | 10.9% (inactive) | 22.1% (inactive) |
| Cc1nnsc1-c1onc(C)c1C(=O)Nc1cc(Cl)cc(Cl)c1 | 15.8% (inactive) | 13.8% (inactive) |
| COCCN(CCOC)S(=O)(=O)c1ccc(C(=O)Nc2nc3c(s2)CCc2ccccc2-3)cc1 | 0.71% (inactive) | 0.01% (inactive) |
| O=C(NN=Cc1cccc(O)c1O)c1ccccc1 | 23.7% (inactive) | 21.5% (inactive) |
| Cc1[nH]n(C)c(=O)c1N=Nc1ccc(S(C)(=O)=O)cc1 | 8.44% (inactive) | -1.15% (inactive) |
| CCCCCc1ccc(OCCOCCn2c[n+](C)c3ccccc32)c(CCCCC)c1 | 25.3% (inactive) | 36.4% (active) |
| Cc1oc(S(=O)(=O)N(C)C)cc1C(=O)Nc1ccc(Cl)cc1 | -1.4% (inactive) | 8.66% (inactive) |
| Cc1ccccc1OCCNC(=O)c1ccccc1Sc1ccccc1C#N | 6.19% (inactive) | 1.44% (inactive) |
| O=C1N=c2ccccc2=C1c1sc(=O)[nH]c1O | -3.29% (inactive) | 2.71% (inactive) |
| Cc1ccsc1/C=N/NC(=O)CNC(=O)c1ccccc1 | -11.5% (inactive) | -7.26% (inactive) |
| COc1ccc(NC(=O)c2cc3c(-c4ccc(OC)c(OC)c4)nn(C)c3s2)cc1OC | 10.7% (inactive) | 10.5% (inactive) |
| NC(=S)N/N=C1\CCOc2ccc(Cl)cc21 | 34.6% (inactive) | 9.88% (inactive) |
| CCSc1nnc(NC(=O)C(CC)(C(F)(F)F)C(F)(F)F)s1 | 7.54% (inactive) | 19.6% (inactive) |

| Structure (SMILES) | inhibition [1] | inhibition [2] |
| --- | --- | --- |
| COc1ccc(CN2C(=O)c3cccnc3C2=O)cc1S(=O)(=O)NCc1ccccc1 | 8.01% (inactive) | -6.65% (inactive) |
| O=C(Nc1nc(-c2ccc3c(c2)OCCO3)cs1)c1ccc(S(=O)(=O)N2CCCCC2)cc1 | -0.44% (inactive) | 32.6% (active) |
| CCN(CC)S(=O)(=O)c1cccc(NC(=O)C2SC(=Nc3ccc(C)cc3C)C(C(=O)NC(C)COC)=C2N)c1 (stereo not drawn) | 6.35% (inactive) | 5.31% (inactive) |
| COc1ccc(S(=O)(=O)NCc2ccncc2)cc1NC(=O)c1ccc(Cl)cc1 | 14.2% (inactive) | 4.55% (inactive) |
| CCCCNC1C(CC)C(CCC)C(C#N)(C#N)C1(C#N)C#N (stereo not drawn) | 3.79% (inactive) | 20% (inactive) |
| O=C(C1CCC1)N1CCN(c2ccnc3cc(Cl)ccc23)CC1 | 17% (inactive) | 6.97% (inactive) |
| COc1ccc(C(CNC(=O)C(C)(C)Oc2ccc(Cl)cc2)N2CCCCC2)cc1 (stereo not drawn) | 11.2% (inactive) | 2.63% (inactive) |
| COc1ccc(O)c(-c2[nH]ncc2C(=O)c2ccccc2)c1 | 26.3% (inactive) | 18.6% (inactive) |
| Cc1ccc(C2(c3ccc(C)cc3)CC2C(=O)Nc2ccc([N+](=O)[O-])cc2O)cc1 (stereo not drawn) | 11.3% (inactive) | 19.4% (inactive) |
| COCC(C)n1c(SCC(=O)NC(=O)Cc2ccccc2)nc2ccccc2c1=O (stereo not drawn) | 19.1% (inactive) | -4.14% (inactive) |
| S=C(N/N=C/c1ccc2ncccc2c1)Nc1cccnc1 | -1.24% (inactive) | -17.5% (inactive) |
| CCOc1ccc(CNC(=O)C2Cc3cc(S(=O)(=O)N4CCCC4)ccc3N2C(C)=O)cc1 (stereo not drawn) | 4.56% (inactive) | 8.25% (inactive) |
| NC(=O)CC(NC(=O)c1cccc(Br)c1)c1ccc(NC2CCN(Cc3ccccc3)CC2)c([N+](=O)[O-])c1 (stereo not drawn) | -3.11% (inactive) | -4.06% (inactive) |
| CCc1ccc2nc3nc(C)cc(C)c3c(N)c2c1 | 20.2% (inactive) | 32.7% (active) |
| O=C(Cc1ccccc1)Nc1cc(Cl)ccc1Sc1ccccc1 | 2.36% (inactive) | 5.41% (inactive) |
| COc1ccc(CCNC(=O)C2CCCN(S(C)(=O)=O)C2)cc1OC (stereo not drawn) | -14% (inactive) | -3.27% (inactive) |
| Cc1ccccc1OCc1n(CC(=O)OC2CC(C)CCC2C(C)C)c2ccccc2[n+]1C (stereo not drawn) | 13% (inactive) | 22.8% (inactive) |
| COc1ccc(C)cc1NC(=O)CN1C(=O)CSc2ccc(S(=O)(=O)N3CCCC3)cc21 | 4.25% (inactive) | 3.04% (inactive) |
| CC(C)C[C@H](NC(=O)c1[nH]cnc1C(=O)N[C@@H](Cc1ccccc1)C(=O)OC(C)(C)C)C(=O)OC(C)(C)C | 13.6% (inactive) | 2.92% (inactive) |
| O=C(Cc1ccccc1)N/N=C/c1cc(Br)cc(Cl)c1O | 19.8% (inactive) | 16.4% (inactive) |
| N#CCc1ccc(NC(=O)c2ccc(S(=O)(=O)N3CCOCC3)cc2)cc1 | -11.6% (inactive) | -6.42% (inactive) |
| Cc1cccc(C)c1NC(=O)c1ccc(-c2ccc(Cl)cc2Cl)o1 | 28.4% (inactive) | 23% (inactive) |
| CCOC(=O)c1ccc2nc(Nc3nc4ccc(F)cc4s3)sc2c1 | 15.2% (inactive) | 3.4% (inactive) |
| CCOc1ccc(N2C(=O)C(CC(=O)Nc3ccccc3)N(Cc3ccccn3)C2=S)cc1 (stereo not drawn) | 9.7% (inactive) | 12.2% (inactive) |
